Source: PubChem (National Center for Advancing Translational Sciences (NCATS))
ALDH1A1 block – qHTS Assay for Inhibitors of Aldehyde Dehydrogenase 1 (ALDH1A1). Aldehyde dehydrogenase 1A1 (Homo sapiens), P00352. Purified ALDH1A1, NADH fluorescence, propionaldehyde substrate. Potency, µM (series often up to 75.3 µM), hits mostly inhibitors. 220,000 tested, 7.3% active
Target sequence (P00352 whole entry, looked up): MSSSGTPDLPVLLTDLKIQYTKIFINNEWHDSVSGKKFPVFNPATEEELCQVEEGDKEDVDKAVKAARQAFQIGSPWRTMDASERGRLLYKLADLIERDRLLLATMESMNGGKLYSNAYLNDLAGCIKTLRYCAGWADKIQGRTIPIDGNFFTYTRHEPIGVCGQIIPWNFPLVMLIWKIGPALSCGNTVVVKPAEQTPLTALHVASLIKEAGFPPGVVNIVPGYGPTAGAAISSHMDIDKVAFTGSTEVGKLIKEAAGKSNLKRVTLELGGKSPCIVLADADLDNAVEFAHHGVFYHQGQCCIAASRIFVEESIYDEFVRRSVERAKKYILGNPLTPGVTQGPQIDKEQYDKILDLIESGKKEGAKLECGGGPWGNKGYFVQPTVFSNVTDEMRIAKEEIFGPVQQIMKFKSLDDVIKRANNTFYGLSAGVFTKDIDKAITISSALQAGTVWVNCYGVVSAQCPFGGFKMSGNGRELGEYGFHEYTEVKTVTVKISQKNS
HPGD inh – qHTS Assay for Inhibitors of HPGD (15-Hydroxyprostaglandin Dehydrogenase); purified HPGD, NADH fluorescence kinetic, PGE2 substrate; Potency, µM, usual class: inhibitors; 150,000 tested, 4.3% active
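20 nM HPGD preincubated 15 min at room temperature with compound in 50 mM Tris-HCl pH 8, 0.01% Tween 20. Started with 1 mM NAD+ and 30 uM prostaglandin E2; NADH fluorescence (360/450 nm) read 5 times over 30-s intervals, last minus first.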
PNC assembly inh – High Content Assay for Compounds that inhibit the Assembly of the Perinucleolar Compartment. PC3M PTB-GFP, PNC prevalence imaging, 16 h; stronger effect = lower value. activity change (PNC), negative = inhibition, % at 10 µM. 140,000 tested, 3.1% active;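 active = readout at or below -70, meaning at least 70% loss of cells showing the perinucleolar compartment, a nuclear body marking cancer cells; inconclusive = readout between -30 and a set limit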
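Read-out is percentage of cells bearing a perinucleolar compartment, from automated 20x imaging of fixed, Hoechst-stained PC3M PTB-GFP cells. Cells were seeded 4 h, then exposed 16 h to compound (23 nl of library stock) in duplicate plates.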
Numbers stand for hits; [ ] = another dose, or the depositor's remark. Only some compounds are listed: those with a hit (about 11% of all), similar ones and a draw of the others. Unless noted, calls follow the shape of the dose curve; as a rule, active = well fitted inhibition curve with a large enough effect (not every such curve was filed as active); inconclusive = small, poorly fitted or top-dose-only effect, or another doubt; inactive = no such curve, though single readings can be large or run the other way.

What do the screens show for `CCOC(=O)C1C(=O)C=C(c2cccs2)CC1c1ccccc1` (configuration not stated)?
ALDH1A1 block: inconclusive; HPGD inh: inactive; PNC assembly inh: inactive

What do the screens show for `CC1Cc2ccccc2N1C(=O)CSc1nnnn1-c1ccc2c(c1)OCCO2` (configuration not stated)?
ALDH1A1 block: inconclusive; HPGD inh: inactive; PNC assembly inh: inactive

What do the screens show for `NC(N)=NCCCC(NC(=O)C(N)Cc1ccc(O)cc1)C(=O)O` (configuration not stated)?
ALDH1A1 block: inactive; HPGD inh: inactive

How did COc1cccc(C(=O)COc2ccc3c(C)c(Cc4ccccc4)c(=O)oc3c2)c1 do in these assays?
ALDH1A1 block: 0.63µM; HPGD inh: inactive; PNC assembly inh: inactive

How did CCCCSc1nc2c(cnn2-c2ccc(C)c(C)c2)c(=O)[nH]1 do in these assays?
ALDH1A1 block: inactive; HPGD inh: inactive; PNC assembly inh: inactive

How did Cc1cc(-n2c(C)cc(C(=S)N3CCOCC3)c2C)ccc1Br do in these assays?
ALDH1A1 block: 11µM; HPGD inh: 10µM; PNC assembly inh: inactive

What do the screens show for `Cc1ccc(NC(=O)N2CCc3ccccc3C2)cc1`?
ALDH1A1 block: inconclusive; HPGD inh: inactive; PNC assembly inh: inactive

How did COc1ccccc1NC(=S)Nc1cccc2cnccc12 do in these assays?
ALDH1A1 block: 25.1µM; HPGD inh: inactive; PNC assembly inh: inactive

What do the screens show for `C#CCN1C(=O)S/C(=C/c2cc(C)n(CC)c2C)C1=O`?
ALDH1A1 block: 7.5µM; PNC assembly inh: inactive

Results for O=C(Nc1ccc2c(c1)OCO2)N1CCN(c2ccc(F)cc2)CC1 ?
ALDH1A1 block: inactive

How did S=C(c1ccc(-c2ccccc2Cl)o1)N1CCOCC1 do in these assays?
ALDH1A1 block: 7.94µM; HPGD inh: 8.91µM; PNC assembly inh: inconclusive

How did COc1cc(/C=N/NC(=O)C(=O)/C=C2\NC3(CCCC3)Cc3ccccc32)ccc1O do in these assays?
ALDH1A1 block: inactive; HPGD inh: inactive; PNC assembly inh: inactive

What do the screens show for `Cc1cc(C)c(S(=O)(=O)Nc2cc(SCC(=O)O)c(O)c3ccccc23)cc1C`?
ALDH1A1 block: inconclusive; HPGD inh: 1.1µM; PNC assembly inh: inconclusive

How did Cc1onc(-c2c(Cl)cccc2Cl)c1COC(=O)c1ccc(Cl)cc1[N+](=O)[O-] do in these assays?
ALDH1A1 block: inactive

What do the screens show for `Brc1cc(Cc2nnc(-c3ccccc3)o2)c(Br)s1`?
ALDH1A1 block: inactive

How did CCOC(=O)c1cc2occc2n1Cc1c(F)cccc1Cl do in these assays?
ALDH1A1 block: inconclusive; HPGD inh: inactive; PNC assembly inh: inactive

How did CCn1c(CNc2ccc(OC)cc2)nnc1SCC(=O)N1CCCc2ccccc21 do in these assays?
ALDH1A1 block: 7.1µM; HPGD inh: inactive; PNC assembly inh: inactive

Results for Nc1ccc(N2CCCCC2)c(Cl)c1 ?
ALDH1A1 block: inactive

What do the screens show for `COc1ccc(S(=O)(=O)NCc2ccc(C(=O)NCc3cccnc3)cc2)cc1`?
ALDH1A1 block: inactive

What do the screens show for `CCOC(=O)c1ccc(C(=O)OCC)c(NC(=S)Nc2ccc([N+](=O)[O-])cc2OC)c1`?
ALDH1A1 block: inconclusive; HPGD inh: inconclusive; PNC assembly inh: inactive

What do the screens show for `Cc1ccc(NS(=O)(=O)c2cc(C(N)=O)ccc2C)cc1`?
ALDH1A1 block: inactive; HPGD inh: inactive; PNC assembly inh: inactive

What do the screens show for `COc1ccc(C(=O)CC(=O)c2c(O)cc(OC)cc2OC)cc1`?
ALDH1A1 block: inactive[13.5 µM]

What do the screens show for `CC(NC(=O)OCc1ccccc1)C(=O)Oc1cc2oc(=O)cc(-c3ccccc3)c2cc1Cl` (configuration not stated)?
ALDH1A1 block: inconclusive; HPGD inh: inconclusive; PNC assembly inh: inactive

What do the screens show for `N#CC1=C(S)N(c2ccccc2)C(c2ccc(-c3ccccc3Cl)o2)NC1=O` (configuration not stated)?
ALDH1A1 block: inconclusive; HPGD inh: inactive; PNC assembly inh: inconclusive

What do the screens show for `COc1ccc2cc(C(=O)OC(C)C)sc(=O)c2c1OC`?
ALDH1A1 block: 5µM; HPGD inh: inconclusive; PNC assembly inh: inactive

Results for O=C(CS(=O)(=O)Cc1ccccc1)NCc1ccco1 ?
ALDH1A1 block: inactive

How did CCOC(=O)c1cc(CC)sc1/N=C/C1C(=O)CC(C)(C)CC1=O do in these assays?
ALDH1A1 block: 11µM; HPGD inh: inactive; PNC assembly inh: inconclusive

Results for O=C1/C(=C\c2ccccn2)SC(=S)N1Nc1ncc(C(F)(F)F)cc1Cl ?
ALDH1A1 block: inconclusive; HPGD inh: 31.6µM; PNC assembly inh: inactive

How did Cc1ccc(NC(=S)N(CCN(C)C)Cc2cc3cc(C)ccc3[nH]c2=O)cc1 do in these assays?
ALDH1A1 block: inactive

How did CCOc1cc(CNc2ccc(N(C)C)cc2)cc(Br)c1OCC(=O)NC(C)(C)C do in these assays?
ALDH1A1 block: 3.2µM; HPGD inh: inactive; PNC assembly inh: inconclusive

What do the screens show for `CC(C)Cn1c(SCc2nnc(-c3cccs3)o2)nc(O)cc1=O`?
ALDH1A1 block: inactive; HPGD inh: 16µM; PNC assembly inh: inactive

How did CCOC(=O)c1cc(CC)sc1NC(=O)CC1Sc2ccc(C(F)(F)F)cc2NC1=O (configuration not stated) do in these assays?
ALDH1A1 block: inactive; HPGD inh: inactive; PNC assembly inh: inactive

How did N/C(=N\OC(=O)c1ccc2c(c1)OCO2)c1ccc(Cl)cc1 do in these assays?
ALDH1A1 block: inactive; HPGD inh: inactive; PNC assembly inh: inconclusive

What do the screens show for `Cc1ccc(-c2cc(C(=O)O)n(-c3ccc(S(N)(=O)=O)cc3)n2)cc1`?
ALDH1A1 block: inactive

How did COC(=O)[C@@]1(Cc2ccc(F)cc2)[C@H]2c3cc(C(=O)N4CCCC4)n(Cc4ccccn4)c3C[C@H]2CN1C(=O)c1ccccc1 do in these assays?
ALDH1A1 block: inactive; HPGD inh: inactive

How did S=C(Nc1cccnc1)Nc1cccc2cnccc12 do in these assays?
ALDH1A1 block: 13µM

What do the screens show for `Cc1cc(C)c(NS(=O)(=O)c2ccc(NC(=O)c3cccs3)cc2)c(C)c1`?
ALDH1A1 block: inactive; HPGD inh: inactive; PNC assembly inh: inactive

What do the screens show for `NCCc1nc(-c2nc(C(=O)O)cs2)cs1`?
ALDH1A1 block: inactive[13.5 µM]; HPGD inh: inactive

Results for COc1ccccc1-n1c(C)c2c(OC)cccc(=O)c2c1C ?
ALDH1A1 block: inconclusive; HPGD inh: 11µM; PNC assembly inh: inconclusive

Results for CCCCN(CC)S(=O)(=O)c1ccc(C(=O)N=c2sc3cc(NC(C)=O)ccc3n2C)cc1 ?
ALDH1A1 block: inconclusive; PNC assembly inh: inactive

What do the screens show for `COc1cc(C=O)ccc1O`?
ALDH1A1 block: 25.1µM; HPGD inh: inactive

Results for Oc1ccc(-c2cnns2)c(O)c1 ?
ALDH1A1 block: 25µM; HPGD inh: 2µM; PNC assembly inh: inconclusive

Results for Nc1ncnc2c1nc(SCCO)n2Cc1ccccc1 ?
ALDH1A1 block: inactive

Results for O=C(CN(C(=O)CCC(=O)Nc1nccs1)C1CCCC1)NCc1ccc2c(c1)OCO2 ?
ALDH1A1 block: inactive
